Among all 2,400 compounds or so, about 750 (31%) were called active. This is one part of the list. A number with no mark means an inactive call.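 The calls were made as follows: active = median signal gain over dofetilide-blocked control wells reaching their mean plus 3 SD, so readout 1 at least 0; inactive = the rest.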

For the experiment, the target named is Voltage-gated inwardly rectifying potassium channel KCNH2 (Homo sapiens) (UniProt Q12809). Nature of the experiment: modulators restoring hERG flux under dofetilide – cell-based, thallium flux, duplicate retest, dofetilide IC70, confirmation (AID 1835). The conditions noted are these: hERG cell line, FluxOR thallium flux, dofetilide-blocked; at 10 µM; hits give high values.
Voltage-gated inwardly rectifying potassium channel KCNH2 (Homo sapiens), sequence (Q12809 whole entry, looked up): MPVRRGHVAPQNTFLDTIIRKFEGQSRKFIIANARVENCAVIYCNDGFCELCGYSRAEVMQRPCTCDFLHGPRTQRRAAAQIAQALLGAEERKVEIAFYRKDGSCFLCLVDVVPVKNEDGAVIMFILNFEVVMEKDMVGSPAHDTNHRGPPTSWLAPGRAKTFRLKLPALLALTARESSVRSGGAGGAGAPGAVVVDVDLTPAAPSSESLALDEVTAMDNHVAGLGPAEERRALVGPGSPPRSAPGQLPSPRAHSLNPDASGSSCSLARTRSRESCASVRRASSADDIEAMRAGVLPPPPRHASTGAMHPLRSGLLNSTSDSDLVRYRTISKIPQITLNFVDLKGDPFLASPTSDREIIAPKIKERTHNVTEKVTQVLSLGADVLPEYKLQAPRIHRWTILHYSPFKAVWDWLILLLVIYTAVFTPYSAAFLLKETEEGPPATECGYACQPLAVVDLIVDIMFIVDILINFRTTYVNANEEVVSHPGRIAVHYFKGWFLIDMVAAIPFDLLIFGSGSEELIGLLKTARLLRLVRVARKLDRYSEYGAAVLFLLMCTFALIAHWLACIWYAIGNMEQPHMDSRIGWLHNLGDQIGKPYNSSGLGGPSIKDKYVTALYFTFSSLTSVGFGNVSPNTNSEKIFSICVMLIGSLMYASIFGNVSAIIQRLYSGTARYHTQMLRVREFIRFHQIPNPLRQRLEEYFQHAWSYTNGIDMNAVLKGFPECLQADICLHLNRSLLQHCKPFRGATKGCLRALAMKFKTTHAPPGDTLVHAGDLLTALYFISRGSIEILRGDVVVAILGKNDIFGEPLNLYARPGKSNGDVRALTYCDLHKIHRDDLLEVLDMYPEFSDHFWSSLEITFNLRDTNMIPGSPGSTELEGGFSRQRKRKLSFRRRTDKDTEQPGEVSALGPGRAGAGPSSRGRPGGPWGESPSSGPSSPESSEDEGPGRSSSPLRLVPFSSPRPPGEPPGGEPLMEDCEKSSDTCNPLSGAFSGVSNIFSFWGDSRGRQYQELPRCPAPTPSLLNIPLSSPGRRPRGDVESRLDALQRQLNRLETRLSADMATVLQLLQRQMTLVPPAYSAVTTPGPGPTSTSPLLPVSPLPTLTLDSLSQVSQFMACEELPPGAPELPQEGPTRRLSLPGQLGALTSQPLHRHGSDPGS
As to `Cc1cc(SCC(=O)c2cccc([N+](=O)[O-])c2)nc(=O)[nH]1`, the activity increase over dofetilide control, less the hit threshold is -9%. For `Cc1c(C)n(CCN(C)C)c2ccc(C(=O)OCCN(C)C)cc12`, the activity increase over dofetilide control, less the hit threshold was -7%. Consider `Cc1ccccc1OCC(=O)N=Nc1c(O)n(C)c2ccccc12`, for which the activity increase over dofetilide control, less the hit threshold is -5%.

With `O=c1[nH]c(N2CCN(c3ccccc3)CC2)nc2c1CCCC2`, the activity increase over dofetilide control, less the hit threshold was 2% (active).

With `CCC1=NN(C(=O)c2ccc(Cl)cc2)C(O)(c2ccccc2)C1` (stereo unspecified), the activity increase over dofetilide control, less the hit threshold was -24%. `O=C(NC1CCN(c2ncccn2)CC1)c1c(F)cccc1F`: the activity increase over dofetilide control, less the hit threshold is -2%. On to `O=C(c1ccccc1)c1nccn1-c1ccc(Cl)nn1`, for which the activity increase over dofetilide control, less the hit threshold was -11%.

For `COc1cc(NS(=O)(=O)c2ccc(NC(=S)Nc3ccccc3)cc2)nc(OC)n1`, the activity increase over dofetilide control, less the hit threshold is -26%. Then `O=C(NC(=S)Nc1cccc(Cl)c1N1CCOCC1)c1cccs1`, with -5%; and `Oc1c(N=Nc2ccccn2)ccc2ccccc12`, with -5%. As for `O=c1[nH]n2c(=O)c3c([nH]c2c1N=Nc1ccccc1)CCC3`, the activity increase over dofetilide control, less the hit threshold is -14%. Consider `CC(C)Sc1nc2ccccc2n2cnnc12`, for which the activity increase over dofetilide control, less the hit threshold is -2%. As to `Clc1ccc(Nc2ccc(Cl)nn2)cc1`, the activity increase over dofetilide control, less the hit threshold is -6%. Turning to `Cc1ccc(C(C)NC(=S)NC2CCCCC2)cc1C` (stereo unspecified), the activity increase over dofetilide control, less the hit threshold is -6%. `O=C(c1cccc2c1-c1ccccc1C2)N1CCCCC1`: the activity increase over dofetilide control, less the hit threshold is -17%. Take `Cc1ccc(NC(=O)CSc2nnc(C3CC3)n2CC2CCCO2)c(C)c1` (stereo unspecified): the activity increase over dofetilide control, less the hit threshold was -14%.

For the compound `CC(=O)Oc1c(-c2ccco2)oc2ccccc2c1=O`, the activity increase over dofetilide control, less the hit threshold is -1%. In the case of `Cc1[nH]n2c(=O)cc(C(C)(C)C)nc2c1-c1ccccc1` it was 14% (active); in that of `CCc1ccc(C(C)NC(=O)c2ccc(F)cc2)cc1` (stereo unspecified), 4% (active). `CCN1C(=O)/C(=C/c2ccc(C)s2)NC1=S`: the activity increase over dofetilide control, less the hit threshold is 14% (active). Regarding `O=c1c2cc(Br)ccc2nc(-c2ccccc2)n1O`, the activity increase over dofetilide control, less the hit threshold was 45% (active). In the case of `CCC1=C(OC(=O)N(CC)CC)N2C(=O)OC(=NCC3CC3)[C@]2(C)[C@H]2C1=CC[C@H]1C(=O)N(C)C(=O)[C@H]12` it was -1%; in that of `O=C(CCn1c(=S)[nH]c2cc3c(cc2c1=O)OCO3)NCc1ccc(Cl)cc1`, -8%; in that of `S=C(NCc1ccccc1)NCc1ccccc1Cl`, -9%. In the case of `Cc1ccc(OCC(=O)Nn2cnc3ccccc32)cc1` it was -11%; in that of `COc1cccc(/C=N/NC(=O)CSc2ccccc2C)c1O`, -5%; in that of `COc1cc(OC)cc(C(=O)O/N=C(\N)c2cccc(C)c2)c1`, -14%. In the case of `CC(C)CCn1c(=S)[nH]c2ncccc2c1=O`, the activity increase over dofetilide control, less the hit threshold was -1%. For the compound `Cc1cccc2nc(-c3cccnc3)c(NCCC(C)C)n12`, the activity increase over dofetilide control, less the hit threshold was -70%.

`O=C(NCc1cccc(Cl)c1)c1ccncc1`: the activity increase over dofetilide control, less the hit threshold is -10%.

As to `O=C(CNC1CCCCCC1)Nc1ccccc1N1CCOCC1`, the activity increase over dofetilide control, less the hit threshold was -12%. Then `CC1CCN(C(=O)CSc2nnc(CNC(=O)c3ccco3)o2)CC1`, with -15%; and `O=C(OCCNc1ccc(C(F)(F)F)cc1[N+](=O)[O-])c1cc2ccccc2oc1=O`, with -10%; and `C=CCN(CC=C)C(=S)NC(=O)c1ccc(OC)cc1`, with 23% (active). In the case of `CCOC(=O)CN1C(=O)SC(Nc2ccc(C)cc2)C1=O` (stereo unspecified) it was -10%; in that of `C/C(=C/CCC(C)[C@H]1CC[C@@]2(C)C3=C(CC[C@]12C)[C@@]1(C)CCC(=O)C(C)(C)[C@@H]1CC3)C(=O)O` (stereo partly specified), 45% (active); in that of `COc1cccc(NC(=O)c2nn(-c3ccc(OC)cc3OC)c(=O)c3ccccc23)c1`, -8%.

For `O=[N+]([O-])c1ccc(CSc2nnc(SCc3ccc(Cl)cc3)s2)cc1`, the activity increase over dofetilide control, less the hit threshold was 0%. Regarding `C=CCn1c(=S)[nH]c2ccc(Br)cc2c1=O`, the activity increase over dofetilide control, less the hit threshold is 10% (active). With `CSc1ccccc1C(=O)NCc1ccc(C)cc1`, the activity increase over dofetilide control, less the hit threshold was -16%. On to `COc1cccc(/C=N/Nc2nc3ccccc3[nH]2)c1O`, for which the activity increase over dofetilide control, less the hit threshold was -4%.

With `O=C(CCc1ccccc1)Nc1nccs1`, the activity increase over dofetilide control, less the hit threshold is -12%. Consider `c1ccc(CCCNc2ncnc3nc[nH]c23)cc1`, for which the activity increase over dofetilide control, less the hit threshold was 11% (active). Then `NS(=O)(=O)c1ccc(NC(=O)c2ccc(S(=O)(=O)N3CCc4ccccc43)cc2)cc1`, with -1%; and `Cc1ccc(C2=NN(C(=O)CCCC(=O)O)C(c3ccc4c(c3)OCO4)C2)cc1` (stereo unspecified), with -23%; and `S=c1nc(C2CC2)[nH]c2ccccc12`, with 34% (active). Then `CCCCn1nnc(NC(=O)c2ccc(-c3cccc([N+](=O)[O-])c3)o2)n1`, with -6%; and `COc1ccc(CCn2c(S)nc3ccccc3c2=O)cc1`, with 6% (active). For `CN(C(=S)NC(=O)c1ccc(Cl)cc1)C1CCCCC1`, the activity increase over dofetilide control, less the hit threshold is -3%. On to `Oc1c(Cl)cc(CN2CCCCC2)c2cccnc12`, for which the activity increase over dofetilide control, less the hit threshold was -6%. In the case of `CC[C@@H](C(=O)[C@@H](C)[C@@H](O)[C@H](C)CCc1ccc(C)c(O)c1C(=O)O)[C@H]1O[C@](CC)([C@H]2CC[C@](O)(CC)[C@H](C)O2)C[C@@H]1C` it was 93% (active).

Turning to `N#C/C(=N/Nc1ccc([N+](=O)[O-])cc1)C(=N)N1CCCCC1`, the activity increase over dofetilide control, less the hit threshold was -20%. In the case of `Cc1cc(SC#N)cc(C)c1NC(=O)CCl`, the activity increase over dofetilide control, less the hit threshold was -1%. Then `CCc1c(C)sc(NC(=O)CN2CCN(C(=O)c3ccco3)CC2)c1C(=O)OC`, with 1% (active); and `CN(C)C(=O)c1ccc(NC(=O)c2cncc(Br)c2)cc1`, with -12%. Then `CSc1nc2c(c(=O)[nH]1)C(c1ccc(Cl)cc1)CC(=O)N2` (stereo unspecified), with 113% (active); and `O=C(Nc1nnc(-c2ccc3c(c2)CCCC3)o1)c1ccc(Cl)cc1Cl`, with 9% (active); and `Cc1oc2cc(O)ccc2c(=O)c1N1C(=O)c2ccccc2C1=O`, with -4%. Consider `CCCn1c(CC)nc([N+](=O)[O-])c1S(=O)(=O)c1ccccc1`, for which the activity increase over dofetilide control, less the hit threshold is 3% (active).

For `O=S(=O)(Nc1cccc(-n2cnnn2)c1)c1ccc(Cl)nc1`, the activity increase over dofetilide control, less the hit threshold is -11%. Regarding `CCOC(=O)CP(=O)(c1ccccc1)c1ccccc1`, the activity increase over dofetilide control, less the hit threshold is -9%.
